The results in this text go back to PubChem BioAssay AID949 (Emory University Molecular Libraries Screening Center, 2007).

Each structure is given as a SMILES string. This is one part of the list. Active and inactive are the calls of the source.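 How the source made its calls: active means yeast growth recovered at 30 hours, either rising with dose fitted slope above 0.001 or with average optical density gain above 0.07 (some results past the limit were not filed as active); inactive means growth falling with dose or no effect.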

The nature of this test: SDO1-depleted yeast growth rescue, concentration-response, diseases of bone marrow failure, JHY4D, OD600 (AID 949).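 On OD recovery: gain in OD600 from 0 h to 30 h averaged across all seven doses.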 The conditions noted are these: S. cerevisiae JHY4D (SDO1-depleted) growth rescue, OD600, 30 h, efflux-deficient strain, SNQ2 and PDR5 mutated; OD recovery: stronger effect = higher value; dose-response slope: measured here: 30 h OD slope vs dose.
With `CC(C)OC(=O)c1c(NC(=O)c2ccco2)sc2c1CCCC2`, the dose-response slope amounted to 0.000949 and the OD recovery was 0.0368 (inactive).
As to `O=C(CSc1nc(-c2ccco2)cc(C(F)(F)F)n1)NCc1cccs1`, the OD recovery was 0.072 (active) and the dose-response slope worked out at 0.00107.
`O=C(COC(=O)/C=C/c1cccc(Cl)c1)NCCc1ccccc1`: the OD recovery was 0.091 (active) and the dose-response slope was -0.000894.
In the case of `COc1ccc(OCC(=O)NNC(=O)c2ccc(-c3ccccc3)cc2)cc1`, the dose-response slope was -0.000252 and the OD recovery is 0.0649 (inactive).
Take `CCOc1cccc2c1OC1(CCCCC1)N1N=C(c3cccnc3)CC21` (configuration not stated): the OD recovery is 0.0606 (inactive) and the dose-response slope is -0.000222.
Consider `Cc1oc2nc(SCC(=O)NCc3cccnc3)nc(N)c2c1C`, for which the dose-response slope was determined as 0.000887 and the OD recovery was 0.0937 (active).
`Cc1[nH]c2ccccc2c1C(=O)CSCC(=O)O`: the dose-response slope was -0.000672 and the OD recovery is 0.11 (active).
Regarding `CN(C)c1ccc(Nc2c3c4c(cccc4n(C)c2=O)C(=O)c2ccccc2-3)cc1`, the OD recovery is 0.0269 (inactive) and the dose-response slope is -0.000458.
As for `COc1ccc(/C(C)=N/NC(=O)CCC(=O)Nc2ccc(Cl)cc2Cl)c(OC)c1`, the OD recovery is 0.11 (active) and the dose-response slope is 0.000741.
As to `CC(=O)Nc1ccc(S(=O)(=O)NCCc2ccccc2)cc1`, the OD recovery is 0.0591 (inactive) and the dose-response slope came to 0.00092.
In the case of `COc1ccc(-c2nnco2)cc1OC`, the dose-response slope came out at 0.000454 and the OD recovery is 0.0477 (inactive).
`O=S(=O)(/N=C(/Nc1ccccn1)c1ccccc1)c1ccc(Cl)cc1`: the dose-response slope amounted to 0.000638 and the OD recovery was 0.0469 (inactive).
For the compound `COc1cc(OC)nc(S(C)(=O)=O)n1`, the OD recovery is 0.0647 (inactive) and the dose-response slope is 0.000101.
`COc1ccc(CNC(=O)c2c(C)cc(=O)oc2C)cc1OC`: the dose-response slope worked out at 0.000182 and the OD recovery is 0.0773 (active).
For `CS(=O)(=O)Nc1ccc(C(=O)N2CCCC2)cc1`, in that order: 0.000226 and 0.0956 (active).
For `COc1cccc(-c2nnc(NC(=O)c3ccc(S(=O)(=O)N(CC(C)C)CC(C)C)cc3)o2)c1`, in that order: -0.000585 and 0.0821 (active).
